# A selection: hits, their analogues and other compounds. The true share with any hit is near 6.1%.
# ERG Ets-DNA blk = ERG Ets/DNA interaction inhibition. P11308. fluorescence polarization, His-ERG Ets domain / labelled DNA. AID 624246. 370,000 tested, 0.028% active. Potency, µM (top dose mostly 76.9 µM), usual class: inhibitors; active means well fitted inhibition curve with a large enough effect in the polarisation, with a control signal flat; the % refers to the polarisation;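 further: polarization taken with two DNA probes labelled with fluorescein and Texas red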
#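 His-tagged ERG Ets domain (1 uM in the protein solution; 300mM KCl, 50mM Tris-HCl, 1mM EDTA, 1mM DTT, pH 7.5) received compound, then a probe mix of 5 nM fluorescein-DNA and 100nM Texas-615-DNA. Fluorescence polarization was read for both dyes.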
# D1 PAM = potentiators of human D1 dopamine receptor; P21728; HEK293 TREx D1 cells, calcium flux, dopamine EC20 potentiation; potentiation, % at 10 µM; 360,000 tested, 0.036% active; AID 504651; in the data active means potentiation above about 30%
# Target sequence (P21728 whole entry, looked up): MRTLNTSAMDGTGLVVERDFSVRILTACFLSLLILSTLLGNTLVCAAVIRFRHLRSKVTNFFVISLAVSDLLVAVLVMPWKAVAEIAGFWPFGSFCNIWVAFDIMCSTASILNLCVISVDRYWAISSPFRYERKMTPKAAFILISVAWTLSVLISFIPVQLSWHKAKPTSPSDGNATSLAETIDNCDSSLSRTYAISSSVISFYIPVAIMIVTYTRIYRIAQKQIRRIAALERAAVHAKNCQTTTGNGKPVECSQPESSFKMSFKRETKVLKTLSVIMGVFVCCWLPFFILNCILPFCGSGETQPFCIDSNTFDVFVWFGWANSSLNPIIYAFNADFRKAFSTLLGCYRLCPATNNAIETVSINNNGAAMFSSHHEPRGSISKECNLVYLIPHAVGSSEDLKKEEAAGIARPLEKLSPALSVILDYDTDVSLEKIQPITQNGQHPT
# D3 antag = blocks the human D3 dopamine receptor; P35462; D3R cells, DiscoveRx beta-arrestin luminescence, antagonist mode; stronger effect = lower value; max response, negative = inhibition, %; 360,000 tested, 2.5% active; AID 652054; in the data active means max response below about -50%
#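 Cells expressing the human receptor were seeded at 1500 cells/well, incubated overnight at 37 degrees C in 5% CO2, then exposed to library compounds with dopamine controls for 90 minutes at 37 degrees C before luminescent detection.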
# D1 antagonist = human D1 dopamine receptor antagonism; P21728; HEK293 TREx D1 cells, calcium flux, dopamine EC80; stronger effect = lower value; 360,000 tested, 3.2% active; activity change, negative = inhibition, % at 10 µM; in the data active means activity change below about -30%
#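 Allosteric or orthosteric antagonism assessed as attenuation of the calcium response to EC80 dopamine, added 180 s after compound, in induced HEK293 Trex D1 cells loaded with no-wash calcium dye.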
# DRD3 agonist = activates the human D3 dopamine receptor; P35462; D3R DiscoveRx beta-arrestin cells, luminescence, 90 min; max activation, %; 410,000 tested, 0.58% active; AID 652048; in the data active means max activation above about 30%
#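 Agonist-mode cell screen: cells plated at 1500/well and incubated overnight at 37 °C, then exposed to library compounds for 90 min at 37 °C. Detection reagent was added for 30–60 min at room temperature, and luminescence was read.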
# D1 ag = human D1 receptor agonism | HEK293 T-REx D1 cells, calcium flux, agonist mode | AID 504660 | 360,000 tested, 1% active | activation, % at 2 µM; in the data active means activation above about 30%
#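 Inducible HEK293 T-REx D1 cells, force-coupled to calcium signalling, were plated at 4000 cells/well with tetracycline and held overnight at 30 C. After no-wash calcium dye loading, compound-evoked calcium rise over 180 s flagged agonists.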
# Numbers stand for hits; n = inactive; u = inconclusive; x = no result shown.
SMILES,ERG Ets-DNA blk,D1 PAM,D3 antag,D1 antagonist,DRD3 agonist,D1 ag
Cc1ccc(S(=O)(=O)NC(=O)c2ccc(Br)o2)cc1,n,n,n,n,54,n
O=C(O)c1ccccc1C(=O)NCCc1ccc(Cl)cc1,n,n,n,n,n,n
Cc1ccc(NC(=O)c2cc3ccccc3cc2O)cc1,n,n,n,n,n,n
Cc1ccc(C(=O)Cn2cnc3ccccc3c2=O)cc1C,n,n,n,n,n,43
COc1ccccc1Oc1ccc(S(=O)(=O)NCc2ccccn2)cc1,n,n,-79,-54,n,n
COc1ccc(NC(=O)C/C(C)=N/NC(=O)c2cnccn2)cc1,n,n,n,n,n,n
COc1ccc(Cn2ccc3nc(C)c(C(=O)N4CCN(c5ccc(OC)cc5)CC4)cc3c2=O)cc1,n,n,x,n,n,n
O=C(O)C(Cc1ccccc1)n1cccc1 (stereo unspecified),n,n,n,-41.9,n,n
Cc1ccsc1/C=N/NC(=O)CSCc1ccc(Cl)cc1,n,n,n,n,n,n
COc1ccc(-c2nc(CN3CCC(c4ccccc4)CC3)c(C)o2)cc1OC,n,n,n,n,n,n
CCOC(=O)c1c(C)[nH]c(C)c1S(=O)(=O)N1CCCC(C(=O)Nc2ccc(OC)c(Cl)c2)C1 (stereo unspecified),n,n,x,n,n,n
CCCCOc1ccc(CSc2nnc(C)n2N)cc1[N+](=O)[O-],n,n,n,n,n,n
Cc1ccc(C)c(NC(=O)CCN2CCc3ccccc3C2)c1,n,n,-108.4,n,n,n
OCC1(CC2CCCCO2)CCN(C/C=C/c2ccccc2)CC1 (stereo unspecified),n,n,-67.8,n,n,n
CCOc1ccc(CCNC(=O)c2cccc(Nc3nc4ccccc4nc3-n3nc(C)cc3C)c2)cc1OCC,n,n,x,n,n,n
COc1cccc(OCC(O)CN2CCN(c3ncccn3)CC2)c1 (stereo unspecified),x,n,n,n,n,n
N/C(=N\OC(=O)C12CC3CC(CC(C3)C1)C2)c1ccccn1,n,n,n,n,n,n
Clc1ccc(Cl)c(OCCCCN2CCCCC2)c1,n,n,-106,n,n,n
CC(Oc1ccc(F)cc1)C(=O)N1CCC(c2nc3ccccc3s2)CC1 (stereo unspecified),n,n,x,n,n,n
CC(C)N=c1c([N+](=O)[O-])nn(C)n1O,n,n,n,-58,n,n
CCOC(=O)[C@@H]1[C@H]2COc3cc(OC)ccc3[C@H]2N2C(=O)N(c3ccc(Cl)cc3)C(=O)[C@]12C,n,x,n,x,n,x
Cc1cc2c(c(C)c1CCO)C(=O)[C@H](C)C2,n,x,-50,x,n,x
COc1cc(NC(=O)C/C(C)=N/NC(=O)c2ccccn2)c(OC)cc1Cl,n,n,n,n,n,n
CC1(C)N([O-])C2=C(c3ccccc3C2=O)[N+](=O)C1(C)C,n,n,n,-32,n,n
COc1cccc(C(=O)N/N=C(/c2ccccc2)c2ccccn2)c1,n,n,n,-62,n,n
SMILES,ERG Ets-DNA blk,D1 PAM,D3 antag,D1 antagonist,DRD3 agonist,D1 ag
COc1ccc([C@H]2CC(=O)C=C(c3ccc(C(=O)O)cc3)C2)cc1OC,n,n,n,x,31,n
O=C1C2C3C=CC(C3)C2C(=O)N1c1ccc(N2CCN(c3ccccn3)CC2)c([N+](=O)[O-])c1 (stereo unspecified),n,n,n,n,n,n
CCOc1ccccc1C=NNC(=O)CCCCC(=O)NN=Cc1ccccc1OCC,n,x,n,x,n,x
S=C1SCN(Cc2ccccn2)CN1Cc1ccco1,n,n,-62,n,n,n
COC(=O)c1c(SC)nc2ccccc2c1OCc1ccc(C)cc1,n,n,x,n,40,n
C/C(=C/CCC(C)[C@H]1CC[C@@]2(C)C3=C(CC[C@]12C)[C@@]1(C)CCC(=O)C(C)(C)[C@@H]1CC3)C(=O)O (stereo partly specified),n,n,u,-34,n,n
O=C(Nc1nnc(-c2cccs2)o1)c1cccc(C(F)(F)F)c1,n,x,n,-50,n,n
COc1ccccc1NC(=O)CN1CCC(c2nc3ccc(C)cc3[nH]2)CC1,n,n,n,n,n,n
CC1(C)CC(=O)c2cc(-c3nc(-c4ccccc4)cs3)c(=O)[nH]c2C1,n,n,x,n,n,n
COc1ccccc1N1CCN(C(=O)CSc2nc(C)c(C)c(=O)[nH]2)CC1,n,n,n,-30.2,n,n

# High-throughput results: PubChem, National Center for Advancing Translational Sciences (NCATS)
